Results on 18 molecules are retold here after PubChem BioAssay (NCATS).

The structures appear in SMILES notation. Inconclusive results are not listed. A call without a number means that no potency is given here. The source made the active and inactive calls. Calls follow the shape of the dose curve; as a rule, active = well fitted inhibition curve with a large enough effect; inconclusive = small, poorly fitted or top-dose-only effect; inactive = no such curve, though single readings can be large or run the other way.

A short description of this test: Counterscreen qHTS for small molecule stabilizers of the endoplasmic reticulum resident proteome: GLuc-NoTag assay (AID 1508627).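 Also: SH-SY5Y cells given compound then 100 nM thapsigargin to empty ER calcium.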 As to conditions: Gaussia luciferase NoTag secretion counterscreen, luminescence, thapsigargin 100 nM for final 4 h; series mostly up to 76.4 µM. The gist of the method: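 SH-SY5Y cells stably expressing constitutively secreted GLuc (no SERCaMP tag) were pre-incubated 5 h, treated with compound for 19 h, then 100 nM thapsigargin for 4 h at 37C; medium GLuc read by coelenterazine luminescence.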
(The purpose of a counterscreen is to sort out artefacts and off-target activity.)
As to `COCCn1c(=O)c(-c2ccc(Cl)cc2)nc2cnc(OCc3ccccc3)nc21`, the Potency result is “inactive”.

As for `CN1CCN(c2ncncc2-c2ccccc2C(F)(F)F)CC1`, the Potency result was “inactive”.

In the case of `O=c1c(-c2ccccc2)nc2cnc(N3CCNCC3)nc2n1-c1ccccc1`, the Potency result was “inactive”.

For the molecule `Cc1ccccc1-c1nccc(Nc2ccc(F)cc2)n1`, the Potency entry is “inactive”.

Consider `COCCn1c(=O)c(-c2ccc(Cl)cc2)nc2cnc(OC)nc21`, for which the Potency result was “inactive”.

For `CN(C)c1nccc(N(Cc2ccccc2)Cc2ccccc2)c1C#N`, the Potency entry is “inactive”.

Regarding `Cc1nc2cnc(N3CCNCC3)nc2n(CCc2ccccc2)c1=O`, the Potency entry is “inactive”.

On to `CCCCCCCCCCCCc1ccccc1O`, for which the Potency entry was “inactive”.

Regarding `CN1CCN(c2ncnc3ccc(-c4ccccc4C#N)cc23)CC1`, the Potency entry was “inactive”.

`CN1CCN(c2ncc3nc(CCc4ccccc4)c(=O)n(Cc4ccc(F)cc4)c3n2)CC1`: the Potency result is “inactive”.

In the case of `N#CCCn1c(=O)c(-c2ccc(Cl)cc2)nc2cnc(OCc3ccccc3)nc21`, the Potency entry was “inactive”.

Consider `COc1ccc(Oc2ncc3nc(-c4cccs4)c(=O)n(CCC#N)c3n2)cc1`, for which the Potency result was “inactive”.

On to `COc1ccc(Oc2ncc3nc(CCc4ccccc4)c(=O)n(C[C@H]4CCCO4)c3n2)cc1`, for which the Potency result was “inactive”.

With `O=c1cnc2cnc(N3CCNCC3)nc2n1Cc1cccs1`, the Potency result is “inactive”.

As for `COc1ccc(CNc2ncnc3ccc(-c4ccccc4OC)cc23)c(OC)c1`, the Potency result was “inactive”.

For `Clc1ccccc1-c1nc(N2CCNCC2)c2ccccc2n1`, the Potency result is “inactive”.

Consider `COCCn1c(=O)c(CCc2ccccc2)nc2cnc(N3CCN(C)CC3)nc21`, for which the Potency entry was “inactive”.

Consider `O=c1c(-c2cccs2)nc2cnc(N3CCNCC3)nc2n1CCc1ccccc1`, for which the Potency entry was “inactive”.
